Assay results: PubChem BioAssay (NCATS)
Results filed as inconclusive are left out. Calls of active or inactive are those of the source. Calls follow the shape of the dose curve; as a rule, active = well fitted inhibition curve with a large enough effect; inconclusive = small, poorly fitted or top-dose-only effect; inactive = flat fitted curve, though single readings scatter.

Biological target: Calcium and integrin-binding protein 1 (Homo sapiens) (UniProt Q99828)
Test: Primary qHTS for Identification of Calcium Integrin Binding Protein 1 (CIB1) Competitor (AID 1508620); also: top concentration of the series differs between compounds
Conditions: CIB1-GST / FITC-alphaIIb peptide fluorescence polarization; series mostly up to 114 µM; activity change, negative = inhibition: at the top concentration
Outline: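 Fluorescence polarization competition: GST-tagged CIB1 (1 uM final) preincubated with compound 15 min at room temperature, then FITC-labelled alphaIIb peptide (100 nM final) added. After 15 min at room temperature, polarization read at Ex 480/Em 540.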
% is scaled to controls: 0 for no effect and ±100 for the full control effect.

Chain of Calcium and integrin-binding protein 1 (Homo sapiens) (Q99828 whole entry, looked up): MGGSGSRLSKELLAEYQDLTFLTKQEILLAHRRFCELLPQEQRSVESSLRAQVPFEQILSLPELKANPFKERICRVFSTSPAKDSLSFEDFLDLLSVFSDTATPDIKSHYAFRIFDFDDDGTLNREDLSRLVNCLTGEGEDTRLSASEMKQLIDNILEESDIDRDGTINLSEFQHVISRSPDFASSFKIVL

Row | SMILES | activity change, negative = inhibition | Potency
1 | NC(=O)C1CCN(c2nc(-c3ccc(OCc4ccccc4)cc3)cs2)CC1 | -4.3% (inactive) | 
2 | Cc1ccc(CNc2cccc(N3CCCCC3)c2)cc1 | 14.5% (inactive) | 
3 | CC(=O)Nc1sc2c(c1-c1nc3ccccc3s1)CN(C(C)C)C2 |  | inactive
4 | Cc1cc(NS(=O)(=O)c2ccc(NC(=O)Cc3ccccc3)cc2)no1 | -8.06% (inactive) | 
5 | Cc1cccc(-n2cnc3cc(C(=O)NC(C)(C)C)ccc32)c1 | 4.18% (inactive) | 
6 | Cc1c(P(=S)(c2ccccc2)c2ccccc2)c2ccccc2n1C(=O)NCc1ccc(F)cc1 | 3.69% (inactive) | 
7 | Oc1cc(Nc2ccc(N3CCCCC3)cc2)cc2cccnc12 | -11.9% (inactive) | 
8 | FC(F)(F)c1ccccc1-c1nc(NCc2ccc(-c3cccnc3)cc2)c2ccccc2n1 | 2.75% (inactive) | 
9 | Cc1nc(CNc2ncnc3ccc(-c4sc(C)nc4C)cc23)cs1 | 0.747% (inactive) | 
10 | O=C(NC1CCCc2c1cnn2-c1ccc(F)cc1F)c1ccc(C(=O)c2ccccc2)cc1 (stereo not given) | 3.03% (inactive) | 
11 | COc1cccc(N2C(=O)c3ccccc3C2=O)n1 | 5.4% (inactive) | 
12 | Cc1cc2c(s1)c1cnn(Cc3c(F)cccc3F)c(=O)c1n2C | 1.81% (inactive) | 
13 | Cc1ccc(OCCn2c(CCN(C)C(=O)C3CCCCC3)nc3ccccc32)cc1 | -9.81% (inactive) | 
14 | Cn1nnnc1Sc1ncnc2scc(-c3cccc(C(F)(F)F)c3)c12 | -3.32% (inactive) | 
15 | Cc1cc(-c2nnc3n2CCCCC3)c(C)n1-c1cccc(C(F)(F)F)c1 | 2.31% (inactive) | 
16 | Nc1ccc(NC(=O)Nc2nnc(-c3ccncc3)s2)cc1C(F)(F)F | -1.31% (inactive) | 
17 | O=C(Nc1ccc(Cl)c(C(F)(F)F)c1)Nc1nnc(-c2cccnc2)s1 | 3.39% (inactive) | 
18 | Cc1cc(NC(=O)Nc2nnc(-c3ccncc3)s2)ccc1F | -2.03% (inactive) | 
19 | Cc1nc(-c2ccc(S(=O)(=O)Nc3ccc(C)c(C)c3)s2)cs1 | 3.06% (inactive) | 
20 | Cc1ccc(CNc2ncnc3ccc(-c4ccc(C(=O)N(C)C)o4)cc23)o1 | -6.37% (inactive) | 

Row | SMILES | activity change, negative = inhibition | Potency
21 | Cc1cc2c(s1)c1cnn(Cc3ccccc3)c(=O)c1n2C | 1.99% (inactive) | 
22 | CC(C)c1ccccc1-c1nc(NCc2ccc(-c3cccnc3)cc2)c2occc2n1 | -0.709% (inactive) | 
23 | CN(Cc1ncc[nH]1)c1ncnc2ccc(-c3ccc4c(c3)OCO4)cc12 | -7.8% (inactive) | 
24 | O=C(O)CCc1cc(F)c(S(=O)(=O)N2CCN(S(=O)(=O)c3ccc4c(c3)OCCO4)CC2)cc1F | -7.99% (inactive) | 
25 | O=C1CCCC2=C1C1(CCCC1)N=C(Nc1nc3cc4ccccc4cc3o1)N2 | -2.54% (inactive) | 
26 | Cc1ccccc1C(=O)N1CCc2cc(-c3nc(NC(=O)Cc4ccc5ccccc5c4)sc3C)ccc21 | 1.06% (inactive) | 
27 | O=C(Cn1ncccc1=O)NCCc1ccccc1 | 3.14% (inactive) | 
28 | O=S1(=O)N=C(N2CCOCC2)c2ccccc21 | 0.0775% (inactive) | 
29 | Cc1ccc(C)c(SC2CS(=O)(=O)c3ccccc32)c1 (stereo not given) | 1.28% (inactive) | 
30 | COc1ccc(OC2=NS(=O)(=O)c3ccccc32)cc1 | 1.06% (inactive) | 
31 | Cc1cc(NS(=O)(=O)c2ccc(NC(=O)Cc3ccc(C)c(F)c3)cc2)no1 | -8.3% (inactive) | 
32 | CC(=O)Nc1sc2c(c1C(=O)O)CCNC2 | 1.07% (inactive) | 
33 | O=S(=O)(Nc1nccs1)c1ccc(NCc2ccccc2)cc1 | -2.6% (inactive) | 
34 | Cc1ccnc(NC(=S)N2CCN(c3cccc(C(F)(F)F)c3)C2)c1 | 0.285% (inactive) | 
35 | CCOc1ccc(CCNC(=O)c2cc3sccc3n2C)cc1OCC | -3.39% (inactive) | 
36 | Cc1sc(NC(=O)Cc2ccc3c(c2)OCO3)nc1-c1ccc2c(c1)CCN2C(=O)c1ccccc1F | 8.9% (inactive) | 
37 | COc1cccc(C2=Nn3c(nnc3-c3cccc(OC)c3OC)SC2)c1 | -0.241% (inactive) | 
38 | COc1ccc2c(=O)n3nc(Nc4ccc5c(c4)CCC5)sc3nc2c1 | 0.645% (inactive) | 
39 | COc1ccccc1NC(=O)c1ccc2ccccc2c1 | 4.28% (inactive) | 
40 | CCOC(=O)C1CCN(C(=O)CNC(=O)Nc2ccccc2Cl)CC1 | 3.94% (inactive) | 
